In PubChem BioAssay (NCI) one finds growth data, which are given here for eight compounds.

What all share (test): NCI-60 one-dose screen, 48 h (100 = growth as untreated, 0 = no growth, -100 = all killed)
Common to all, as to conditions: 10 µM unless noted

Test [1] deals with HCT-15 colon.
Test [2] concerns HT29 colon.
In test [3] the test system is SNB-75 CNS.
Test [4] has as its system SNB-19 CNS.
The test system of test [5] is U251 CNS.
Test [6] concerns PC-3 prostate.
Test [7] deals with SK-MEL-5 melanoma.
For test [8], the system named is UACC-62 melanoma.
Test [9] relates to LOX IMVI melanoma.
In test [10] the test system is SK-MEL-28 melanoma.
Test [11] concerns SK-MEL-2 melanoma.
For test [12], the system named is EKVX NSCLC.
Test [13] has as its system SN12C renal.
The test system of test [14] is UO-31 renal.
The subject of test [15] is TK-10 renal.
The subject of test [16] is ACHN renal.
For test [17], the system named is CAKI-1 renal.
The subject of test [18] is CCRF-CEM leukemia.
Test [19] deals with MOLT-4 leukemia.

About 83,000 compounds went through this panel and 20% of them were active in at least one assay; those are over-represented in the sample as a whole.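 Method: cells in 96-well plates; compound added at one concentration; 48 h incubation; percent growth measured; values under 10 scored active.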 Unmarked numbers belong to inactive results. Active and inactive are the calls of the source.

Turning to `O=C(O)/C=C\C(=O)N1C/C(=C\c2ccccc2Cl)C(=O)/C(=C/c2ccccc2Cl)C1`, the growth is -48.8% (active) in test [1]; -78.1% (active) in [2]; -10.3% (active) in [3]; -52.7% (active) in test [4]; -75.2% (active) in test [5]; 16.7% in test [6]. In addition, the growth in test [7] was -54.1% (active); in [8] it was -60.3% (active); in test [9], -69.3% (active); in test [10], -39.6% (active); in test [11], 37%; in test [12], 40.1%. Further, the growth in test [13] was -30.7% (active); in test [14] it was -64.9% (active); in [15] it was 0.472% (active); in test [16], 20.3%; in test [17], 0.997% (active); in [18] it was 3.66% (active). Further, the growth in test [19] was 4.86% (active).

Turning to `CC(=O)N1c2ccccc2NC2=C(C(=O)N(C)C2(C)C)C1C` (configuration not stated), the growth in [1] is 93.8%; in [2], 25.2%; in test [3] it was -3.29% (active); in test [4], 39.9%; in test [5] it was 18.1%; in test [6], 36.4%. The growth was 27.5% in test [7]; 32.3% in [8]; 37.5% in test [9]; 56% in [10]; 8.92% (active) in test [11]; 61.5% in test [12]. For the same compound, the growth is 40.7% in [13]; 82% in [14]; 87.1% in test [15]; 97% in test [16]; 71.9% in [17]; 20.7% in [18]. The growth in [19] was 33.3%.

In the case of `CC(Oc1ccc(C(=O)NS(=O)(=O)C(C)(C)C)cc1C(F)(F)F)c1ccc(Oc2ccccc2)cn1` (configuration not stated), the growth is 41.5% in test [1]; 59.5% in test [2]; 48.1% in test [3]; 63.8% in [4]; 58.1% in test [5]; 93.8% in test [6]. Moreover, the growth was 45.1% in test [7]; 36.7% in test [8]; 60.1% in test [9]; 61% in [10]; 35.5% in test [11]; 86.5% in test [12]. The growth in [13] was 86.1%; in test [14] it was 67.9%; in test [15] it was 79.7%; in test [16], 89.4%; in test [17], 40.8%; in test [18], 74.1%. In addition, the growth in test [19] was 98.5%.

On to `CS(=O)(=O)OCCN(CCOS(C)(=O)=O)c1ccc(/C=N/Nc2ccc([N+](=O)[O-])cc2[N+](=O)[O-])cc1`, for which the growth was 100% in [1]; 85.9% in test [2]; 77.2% in test [3]; 82.7% in [4]; 76% in test [5]; 67.3% in test [6]. The growth in test [7] is 89.2%; in test [8], 78%; in test [9] it was 63.5%; in [10], 95.7%; in test [11], 118%; in test [12], 81.7%. In addition, the growth was 77.6% in [13]; 88.9% in [14]; 112% in test [15]; 84.6% in test [16]; 70.4% in test [17]; 55.5% in test [18]. Also, in test [19], the growth was 88.4%.

For `N#CC1=C(N)Oc2c(ccc3ccccc23)C1c1ccc([N+](=O)[O-])cc1` (configuration not stated), the growth in test [1] was 41.5%; in [2] it was 90.3%; in test [3], 44.8%; in test [4] it was 87.8%; in test [5], 89.8%; in test [6], 65.4%. Moreover, the growth in test [7] is 86%; in [8], 65.6%; in test [9], 59.1%; in [10], 89.3%; in test [11], 86%; in test [12], 76.9%. Further, the growth was 90.4% in test [13]; 54.7% in test [14]; 145% in [15]; 90.3% in test [16]; 41.6% in test [17]; 66.9% in [18]. Moreover, the growth in test [19] is 58.6%.

As to `CN1CCCC1=Nc1ccccc1`, the growth in [1] was 111%; in test [2], 98.1%; in test [3], 80%; in test [4] it was 107%; in test [5], 94.7%; in test [6] it was 96.9%. The growth was 104% in test [7]; 91.4% in test [8]; 96.6% in test [9]; 96.6% in test [10]; 114% in test [11]; 103% in test [12]. Also, the growth was 95.5% in test [13]; 92.2% in test [14]; 107% in test [15]; 115% in [16]; 94.6% in [17]; 105% in [18]. Besides, the growth in test [19] is 101%.

Consider `Clc1nc(Nc2ccccc2)nc(Nc2ccccc2)n1`, for which the growth in test [1] is 100%; in [2] it was 116%; in [3] it was 105%; in test [4], 104%; in test [5] it was 110%; in test [6], 99.5%. The growth in test [7] is 99.8%; in test [8], 96.3%; in test [9], 94.1%; in test [10], 112%; in test [11], 106%; in test [12], 106%. For the same compound, the growth in [13] is 95.9%; in test [14], -80.6% (active); in [15], 122%; in test [16], 98.9%; in test [17] it was 86.5%; in test [18], 91.7%. In addition, the growth in test [19] is 86.3%.

Turning to `CN1CCN(CC#CCNC(=O)[C@]23CCC(C)(C)C[C@H]2C2=CC[C@@H]4[C@@]5(C)Cc6c([nH]c7ccccc67)C(C)(C)[C@@H]5CC[C@@]4(C)[C@]2(C)CC3)CC1`, the growth in test [1] was 39.2%; in test [2], 7.18% (active); in test [3], 92.7%; in [4] it was 79.3%; in test [5] it was 42.7%; in [6] it was 56.7%. The growth in test [7] was 75.1%; in test [8], 95.7%; in [9], 66.7%; in [10] it was 79%; in test [11] it was 98.3%; in [12], 83.3%. Besides, the growth is 77.8% in [13]; 64.2% in test [14]; 91.8% in [15]; 95.3% in test [16]; 87.2% in test [17]; 48.8% in [18]. Moreover, the growth in test [19] was 31.2%.
